In PubChem BioAssay (Tox21):
Inconclusive results are not listed. Entries that show only a call come without a potency. A number with no mark means an inactive call. Calls of active or inactive are those of the source. Calls come from the whole dose curve; as a rule, active = well fitted activation curve with a large enough effect in the repeat runs; inconclusive = weak or mixed curves, or effect the other way; inactive = no such curve, though single readings can be large or run the other way.

Assay: qHTS assay to identify small molecule agonists of the retinoic acid receptor (RAR) signaling pathway (AID 1159553)
Settings: C3RL4 RARE luciferase reporter, agonist, 6 h; activation: at 73.3 µM (top of the series) unless noted
From the text: National Center for Advancing Translational Sciences [NCATS] NIH Chemical Genomics Center [NCGC] U.S. Environmental Protection Agency [EPA] National Institutes of Environmental Health Sciences [NIEHS] National Toxicology Program [NTP] Assay overview: All-trans Retinoic acid (atRA) is the potent natural metabolite of retinol and plays an important role in normal embryonic development and maintenance of cellular phenotype in adult animals. atRA is the activating ligand for the retinoic acid receptors (RARs) which form heterodimers with retinoid X receptors (RXRs) on the retinoic acid response element (RARE). Through activation of the RAR/RXRs nuclear receptors, atRA regulates the transcription of a large number of protein-coding genes and regulatory RNAs. Intracellular levels of atRA are controlled by the retinol signaling pathway (RSP) that regulates the biosynthesis and catabolism of atRA to maintain physiological levels. Chemicals that interfere with the RSP can cause abnormal intracellular levels of atRA and therefore are potential developmental toxicants. To assess compounds for the potential adverse effect on embryonic development through interfering with retinol signaling, a cell-based RARE luciferase reporter gene assay was used. C3RL4 cell line (OARSA/CFSAN/FDA, Laurel, MD) was used to screen Tox21 10K compound library for identifying activators of the RSP.
Assay Protocol Summary: C3RL4 cells were seeded at 1,000/well in 5 uL of assay medium into white solid 1,536-well tissue culture plates (Greiner Bio-One North America Inc. Monroe, NC) using a Multidrop Combi (Thermo Scientific, Waltham, MA) dispenser. After incubation at 37 C and 5% CO2 for an overnight, 23 nL of compounds dissolved in DMSO, positive control or DMSO only were transferred by a Pintool station (Kalypsys, San Diego, CA). After 6 hr incubation at 37 C and 5% CO2, 5 uL of Amplite Luciferase reagent (AAT Bioquest Inc. Sunnyvale, CA) was added to each assay plate using a Flying Reagent Dispenser (FRD) (Aurora Discovery, San Diego, CA). Luminescence was quantified on a ViewLux plate reader (PerkinElmer, Waltham, MA) after 30 min incubation at room temperature.
Potency is the fitted concentration of half-maximal effect.

Q: For `CC[C@H](C)COC(=O)/C=C/c1ccc(N=Cc2ccc(OC)cc2)cc1`, which Potency is on record?
A: The Potency was 1.22 µM (active).

Q: With `Cc1c2ccccc2c(C)c2c1ccc1ccccc12` as the molecule, how does the Potency read?
A: The Potency was 54.5 µM (active).

Q: For `Cc1cc(C(C)(C)C)c(O)c(C)c1Cn1c(=O)n(Cc2c(C)cc(C(C)(C)C)c(O)c2C)c(=O)n(Cc2c(C)cc(C(C)(C)C)c(O)c2C)c1=O`, which Potency is on record?
A: The Potency was “inactive”.

Q: For `OC12N=C(c3ccccc3)SC1Cc1cc(Cl)ccc12` (stereo not given), which Potency is on record?
A: The Potency was 1.22 µM (active).

Q: Which Potency does the source give for `CC1(C)CC(O)CC(C)(C)N1` here?
A: Its Potency is “inactive”.

Q: Which Potency does the source give for `CCCCCC/C=C\CCCCCCCC(=O)O` here?
A: The Potency was “inactive”.

Q: With `CCCCC/C=C\C/C=C\CCCCCCCC(=O)O` as the molecule, how does the Potency read?
A: The Potency was “inactive”.

Q: With `C=C(C)c1cccc(C(=C)C)c1` as the molecule, how does the Potency read?
A: The Potency was “inactive”.

Q: Which Potency does the source give for `O=c1oc2cc(O)ccc2c2oc3cc(O)ccc3c12` here?
A: The Potency was 52.2 µM (active).

Q: Which Potency does the source give for `Cc1cc(-c2ccc(N=Nc3cc(S(=O)(=O)O)c4ccccc4c3N)c(C)c2)ccc1N=Nc1cc(S(=O)(=O)O)c2ccccc2c1N` here?
A: The Potency was “inactive”.

Q: Which Potency does the source give for `CC(C)=CCC1=C(O)c2ccccc2C(=O)C1=O` here?
A: Its Potency is “inactive”.

Q: For `CC1(C)CCC[C@]2(C)[C@H]3CC(=O)O[C@]3(C)CC[C@@H]12`, which Potency is on record?
A: The Potency was “inactive”.

Q: With `O=c1[nH]c(=O)n([C@H]2C[C@H](O)[C@@H](CO)O2)cc1F` as the molecule, how does the Potency read?
A: Its Potency is “inactive”.

Q: With `CCCCN(CCCC)CC(O)c1cc(Cl)cc2c1-c1ccc(Cl)cc1/C2=C/c1ccc(Cl)cc1` (stereo not given) as the molecule, how does the Potency read?
A: The Potency was “inactive”.

Q: With `O=C(O)c1cc(N=Nc2ccc([N+](=O)[O-])cc2)ccc1O` as the molecule, how does the Potency read?
A: Its Potency is 6.73 µM (active).

Q: With `CCCCOC(=O)CC` as the molecule, how does the Potency read?
A: Its Potency is “inactive”.

Q: Which Potency does the source give for `CCCCCCC1CCCC(=O)O1` (stereo not given) here?
A: Its Potency is “inactive”.

Q: Which activation does the source give for `CC(C)(C)CC(C)(C)c1ccc(Nc2ccc(C(C)(C)CC(C)(C)C)cc2)cc1` here?
A: Its activation is -3.08% [at 8.36 µM].

Q: For `O=[N+]([O-])c1ccc(O)cc1C(F)(F)F`, which Potency is on record?
A: The Potency was “inactive”.

Q: Which Potency does the source give for `CCc1ccc(Br)cc1` here?
A: The Potency was “inactive”.

Q: Which Potency does the source give for `COc1cc(C)ccc1O` here?
A: Its Potency is “inactive”.

Q: With `OC/C=C/CO` as the molecule, how does the Potency read?
A: Its Potency is “inactive”.

Q: Which Potency does the source give for `O=S(=O)(O)c1ccccc1/C=C/c1ccc(-c2ccc(/C=C/c3ccccc3S(=O)(=O)O)cc2)cc1` here?
A: The Potency was “inactive”.

Q: Which Potency does the source give for `C=CCCC(=O)/C=C/C1C(C)=CCCC1(C)C` (stereo not given) here?
A: The Potency was “inactive”.

Q: Which Potency does the source give for `Cc1cccc(C(=O)O)c1O` here?
A: The Potency was “inactive”.

Q: Which Potency does the source give for `CC(CCc1ccccc1)NCC(O)c1ccc(O)c(C(N)=O)c1` (stereo not given) here?
A: The Potency was “inactive”.

Q: Which Potency does the source give for `CC(=O)Oc1cc2c(s1)CCN(C(C(=O)C1CC1)c1ccccc1F)C2` (stereo not given) here?
A: The Potency was “inactive”.

Q: For `C1CCC(SSC2CCCCC2)CC1`, which Potency is on record?
A: Its Potency is “inactive”.

Q: For `CC(=O)c1ccc(C(C)=O)cc1`, which Potency is on record?
A: Its Potency is “inactive”.

Q: With `O[C@@H]([C@H](O)[C@H](O)CBr)[C@H](O)CBr` as the molecule, how does the Potency read?
A: The Potency was “inactive”.

Q: For `C#C[C@]1(OC(C)=O)CC[C@H]2[C@@H]3CCC4=C[C@@H](OC(C)=O)CC[C@@H]4[C@H]3CC[C@@]21C`, which Potency is on record?
A: Its Potency is “inactive”.

Q: For `COCCOc1cc2cc(C(=O)NC3CCN(C(C)C)CC3)n(CC(=O)Nc3ccc(Cl)cn3)c2cn1`, which Potency is on record?
A: Its Potency is “inactive”.

Q: Which Potency does the source give for `C#C[C@]1(OC(C)=O)CC[C@H]2[C@@H]3CCC4=C/C(=N/O)CC[C@@H]4[C@H]3CC[C@@]21CC` here?
A: Its Potency is “inactive”.

Q: With `c1cnccn1` as the molecule, how does the Potency read?
A: Its Potency is “inactive”.

Q: With `CCc1cccc(CC)c1NC(=O)CN(CC(=O)O)CC(=O)O` as the molecule, how does the Potency read?
A: Its Potency is “inactive”.

Q: Which Potency does the source give for `CN(C)Cc1ccccc1O` here?
A: The Potency was “inactive”.

Q: With `COC(=O)Nc1nc2ccc(C(=O)c3ccccc3)cc2[nH]1` as the molecule, how does the Potency read?
A: Its Potency is “inactive”.

Q: With `CCCCCc1ccc(Cl)cc1` as the molecule, how does the Potency read?
A: The Potency was “inactive”.

Q: With `O=C(O)c1cc(=O)c2ccccc2o1` as the molecule, how does the Potency read?
A: Its Potency is “inactive”.

Q: Which Potency does the source give for `Cc1ccc(C(C)C)cc2c(C)ccc1-2` here?
A: Its Potency is “inactive”.
